Assay outcomes: PubChem, National Center for Advancing Translational Sciences (NCATS)
FLuc modulator = counter-screen for miR-21 project: firefly luciferase inhibitors or activators. P08659. AID 588342. purified FLuc, Km substrates, luminescence inhibition. actives 6.9% (n = 360,000). Potency, µM (top dose mostly 57.5 µM), actives largely listed as inhibitors; also: nearly all actives have a fitted effect of over 55% in size
Target sequence (P08659 whole entry, looked up): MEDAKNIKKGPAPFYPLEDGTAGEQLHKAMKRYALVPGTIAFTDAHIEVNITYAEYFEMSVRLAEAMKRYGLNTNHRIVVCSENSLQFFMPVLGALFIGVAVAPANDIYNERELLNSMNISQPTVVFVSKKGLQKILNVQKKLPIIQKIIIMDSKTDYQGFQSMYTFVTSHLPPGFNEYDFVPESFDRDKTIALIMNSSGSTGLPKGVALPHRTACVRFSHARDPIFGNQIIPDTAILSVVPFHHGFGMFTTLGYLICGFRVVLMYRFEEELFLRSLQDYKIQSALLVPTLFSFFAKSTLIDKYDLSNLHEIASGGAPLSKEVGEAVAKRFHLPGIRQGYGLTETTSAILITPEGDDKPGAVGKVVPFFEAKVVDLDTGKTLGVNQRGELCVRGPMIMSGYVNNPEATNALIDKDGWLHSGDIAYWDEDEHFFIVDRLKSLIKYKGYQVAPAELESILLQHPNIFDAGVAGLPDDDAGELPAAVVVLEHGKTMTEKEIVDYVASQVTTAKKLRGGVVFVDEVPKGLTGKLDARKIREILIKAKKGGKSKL
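Biochemical qHTS of compounds, final roughly 60 µM downward over six points, against 10 nM purified firefly luciferase using Km concentrations of substrates (10 uM D-luciferin, 10 uM ATP) in Tris acetate pH 7.5 buffer; luminescence output.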
Rab9 promoter act = activators of Rab9 promoter; actives 2.8% (n = 320,000); Potency, µM (top dose mostly 9.22 µM), hits mostly activators; Huh7 Rab9 promoter-luciferase reporter, luminescence, 24 h; also: nearly all actives have a fitted effect of over 60% in size
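Rab9 promoter-driven luciferase in stably transfected Huh7 cells; 1500 cells/well rested 2 h, exposed to compound in DMSO for 24 h at 37 °C, 5% CO2. Luminescence read 10 min after adding luciferase reagent at ambient temperature.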
ELG1 DNA repair = inhibitors of ELG1-dependent DNA repair in HEK293T cells; HEK293T ELG1-luciferase reporter, luminescence, 16 h; DNA damage induced by 5-fluorouridine; Potency, µM (series often up to 46.1 µM), usual class: inhibitors; actives 2.3% (n = 330,000); also: nearly all actives have a fitted effect of over 55% in size
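5-Fluorouridine DNA damage + compound/DMSO, 2,000 cells/well, 16 h, 37 °C/5% CO2. ONE-Glo, 30 min RT, luminescence. Readout = decrease in reporter signal.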
SMN2 splice up = SMN2 splice variant enhancement. HEK293 SMN2-luciferase splicing reporter, luminescence, 30-36 h. actives 2.8% (n = 210,000). Potency, µM (doses to about 46.1 µM), hits mostly activators; also: nearly all actives have a fitted effect of over 55% in size
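HEK293 cells carry an SMN2 minigene-luciferase reporter in which exon 7 inclusion puts luciferase in frame. Cells were seeded at 2000 cells/well, attached for 10-12 hours, then exposed to compounds for 30-36 hours at 37C before ONE-Glo luminescence.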
ELG1 genotoxic = inducers of genotoxicity in HEK293T ELG1-luciferase cells | HEK293T ELG1-luciferase reporter, luminescence, 16 h | Potency, µM (doses to about 46 µM), actives largely listed as activators | actives 1.3% (n = 330,000) | AID 504466; also: nearly all actives have a fitted effect of over 60% in size
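Reporter readout depends on ELG1 protein level, which increases with genetic stress. After 16 hr compound exposure at 37 °C, luciferase activity was quantified using ONE-Glo.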
NPC1 prom act = activates the NPC1 promoter | Huh7 NPC1 promoter luciferase reporter, 24 h | Potency, µM (top dose mostly 9.22 µM), actives largely listed as activators | actives 2.4% (n = 320,000) | AID 485313; also: nearly all actives have a fitted effect of over 60% in size
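Luminescence read-out of NPC1 promoter-driven luciferase in stably transfected Huh7 cells; compounds delivered in DMSO and left 24 h at 37C, 5% CO2, qHTS titration format.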
A number is an active result; . = inactive; ? = inconclusive; / = not tested or not shown; [ ] = another dose, or the depositor's remark. Rows were chosen to be rich in hits. Some 9.4% of all compounds tested hit in one or more screens of this group. Calls follow the shape of the dose curve; as a rule, active = well fitted curve in the direction sought with a large enough effect; inconclusive = small, poorly fitted or top-dose-only effect, or another doubt; inactive = no such curve, though single readings can be large; an effect the other way counts as inactive or inconclusive.

SMILES	FLuc modulator	Rab9 promoter act	ELG1 DNA repair	SMN2 splice up	ELG1 genotoxic	NPC1 prom act
COc1ccc(-c2ccc(-c3nnn(CC(C)=O)n3)cc2)cc1	?	1.6µM	?	?	.	2.5µM
CC(=Nc1ccccc1)C1=C(O)COC1=O	.	.	.	.	.	.
O=C(Nc1ccc(NC(=O)C2CCCCC2)cn1)c1ccco1	1.7µM	0.45µM	?	/	0.65µM	0.71µM
CCOC(=O)c1ccc2c(c1)N(Cc1cccc(C(F)(F)F)c1)C(=O)c1ccccc1S2(=O)=O	.	/	/	/	/	/
O=C(CNC(=O)c1ccc(Br)cc1)c1ccc(Br)cc1	.	.	.	/	.	.
COc1ccc(/C=C\c2onc(C)c2S(=O)(=O)N2CCC(C(=O)Nc3ccc(Cl)cc3)CC2)cc1	.	/	/	.	/	/
Cc1ccc(NC(=O)CN(C)C(=O)CSc2nnc(C)s2)cc1	/	/	?	/	.	/
CCC(=O)Nc1cccc(NC(=S)NC(=O)c2ccccc2C)c1	15µM	?	?	.	.	?
O=C(CCCCn1c(=O)c2ccccc2n(Cc2cccc(F)c2)c1=O)NCCc1ccccc1	.	/	/	.	/	/
CSc1nsc2nc(=O)c(/C=C3\C=Nc4ccccc43)c(N)n12	17µM	.	?	.	?	.
CSc1nncc(-c2ccccc2)n1	.	.	?	.	.	.
CCOC(=O)c1ccc(NC(=S)NC(=O)c2nn(CC)cc2Br)cc1	.	.	.	.	.	.
C(=N\Nc1ccccc1)/c1nc2ccccc2s1	1.5µM	0.79µM	?	/	?	3.5µM
COc1ccc(C(=O)NC(=S)NCCc2ccccc2)cc1	?	.	.	.	.	.
CCOC(=O)c1c(S(=O)(=O)N2CCCC(C(=O)NCc3ccccc3OC)C2)c(C)n(C)c1C (configuration not stated)	.	/	/	/	/	/
O=C(Cc1ccccc1F)NNC(=O)c1ccncc1	.	.	.	/	.	.
Cc1ccn2c(c1)nc(=S)n2C(=O)c1ccccc1	0.13µM	0.25µM	?	0.5µM	?	0.4µM
O=c1c2ccccc2nc2sc(Nc3cccc4ccccc34)nn12	.	/	/	/	/	/
CC(=O)c1cccc(NC(=O)Nc2ccc3c(c2)N(C)C(=O)CS3)c1	15µM	.	13µM	.	.	.
O=C(Nc1ccc(N2CCCC2)cc1)c1ccc(Br)o1	10.7µM	0.355µM	?	?	?	0.501µM
CCOc1ccccc1NC(=O)c1cc2c(=O)[nH]c3ccccc3c2s1	.	/	/	.	/	/
COc1ccccc1CNC(=O)c1oc2ccc(S(=O)(=O)N3CCCC3)cc2c1C	.	.	?	.	.	.
CCOc1ccc2oc(C(=O)N(Cc3nnc(-c4ccccc4Cl)o3)C3CC3)c(C)c2c1	.	.	9.2µM	/	?	.
CCC(=O)N1c2ccccc2[C@@H](N(C(C)=O)c2ccccc2)C[C@H]1C	.	.	?	7.94µM	23.1µM	.
Cc1ccc(Nc2nc3ccccc3s2)c(C)c1	0.6µM	1.3µM	?	2.5µM	2.1µM	2µM
SMILES	FLuc modulator	Rab9 promoter act	ELG1 DNA repair	SMN2 splice up	ELG1 genotoxic	NPC1 prom act
CCCOc1ccc(N2C(=O)CC(SCCN)C2=O)cc1 (configuration not stated)	12µM	2.2µM	?	13µM	?	4µM
Cc1sc(-n2c(C)cc(/C=C3\SC(=S)NC3=O)c2C)c(C#N)c1C	13µM	?	.	.	.	.
Cc1ccc(NC(=O)Cn2c(=O)c(CNc3ccccc3)cc3cc4c(cc32)OCCO4)cc1	.	/	/	/	/	/
CC(C)(C)n1ncc2c(=O)n(CC(=O)Nc3ccccc3)cnc21	.	.	?	.	.	.
O=C(Cc1csc(-c2ccccc2)n1)NCc1ccc(F)cc1	.	.	.	/	.	.
Cc1c(C(=O)NCCCn2ccnc2)oc2ccccc12	.	.	.	.	.	.
Cc1ccc(CSc2nc3ccc(NC(=O)COc4ccccc4F)cc3s2)cc1	.	/	/	/	/	/
CCOC(=O)N1CCN(C(=O)CCCn2c(=S)[nH]c3ccc(Br)cc3c2=O)CC1	.	.	23µM	?	.	.
CCCSc1nsc(NC(=O)CC)n1	0.67µM	0.11µM	?	/	?	0.28µM
CCOc1cc(/C=N/Nc2nc(N3CCCC3)nc(N3CCCC3)n2)ccc1O	.	.	11.6µM	.	.	.
Cc1ccc(-n2ncc(C(=O)NCCc3ccsc3)c2C2CCN(C(=O)OC(C)(C)C)CC2)c(C)c1	.	/	/	/	/	/
Cc1noc(C)c1-c1ccc2ncnc(NCc3cccc(-c4ccccc4)c3)c2c1	.	.	/	/	/	.
CN1C(=O)c2ccccc2Sc2ccc(NC(=O)COc3ccc(F)cc3)cc21	.	/	/	/	/	/
CCOc1cc(C#N)c(NC(=O)Cn2nnc(-c3ccc(C)cc3)n2)cc1OCC	.	/	/	.	/	/
O=C(NCCc1csc(-c2cccnc2)n1)c1ccccc1Br	17µM	.	?	/	.	.
Cc1nc(NCc2ccccc2)c2nc(-c3ccccc3)n(CCN3CCCCC3)c2n1	/	/	/	.	/	/
COCCn1c(SCC(=O)c2ccc(F)cc2)nc2cc(C(=O)NC3CCCC3)ccc2c1=O	.	/	/	/	/	/
CN(Cc1nc(-c2ccccc2)no1)C1CCOCC1	16.9µM	?	?	/	?	2.51µM
CCc1ccc(C(=O)COC(=O)C(NC(=O)C2CCC(C)CC2)C(C)C)cc1 (configuration not stated)	1.69µM	/	/	.	/	/
Cc1csc(NC(=O)Nc2cccc(Cl)c2)n1	5.36µM	?	?	11.2µM	?	?
COC(=O)COc1cccc(NC(=O)c2cccc(C)c2)c1	?	.	.	.	.	.
Cc1ccc2nc(-c3ccncc3)cc(C(=O)N3CCOCC3)c2c1	.	.	.	/	.	.
CCn1c(SCC(=O)c2cc(C)n(CC3CCCO3)c2C)nc2ccccc21 (configuration not stated)	27µM	?	?	.	.	.
COc1ccc(OCCSc2nc3ccccc3n2CCC(=O)O)cc1	.	.	.	/	.	.
CCCS(=O)(=O)Nc1cccc(-c2cn3c(n2)SCC3)c1	.	.	?	/	.	.
SMILES	FLuc modulator	Rab9 promoter act	ELG1 DNA repair	SMN2 splice up	ELG1 genotoxic	NPC1 prom act
Cc1cc(NC(=O)CSc2cc(Cl)ccc2Cl)n(-c2ccccc2)n1	.	.	26µM	.	.	.
CCOc1ccc(N/C(C)=C\C(=O)c2ccc3c(c2)OCCO3)cc1	3.8µM	1.1µM	?	/	.	2.5µM
CCOC(=O)N/N=C/c1ccccc1F	?	2.82µM	?	?	.	2.51µM
COc1ccc(-c2nc3c(-c4ccccc4)cnn3cc2C)cc1F	.	.	.	/	.	.
Cc1cc(C(=O)C(C)OC(=O)c2ccc(NC(=O)CC#N)cc2)c(C)n1-c1ccccc1 (configuration not stated)	17µM	.	?	/	.	.
CCN(CC(=O)Nc1sc2c(c1C#N)CCCC2)Cc1nc2ccccc2c(=O)[nH]1	.	.	14.6µM	.	.	.
